# Active and inactive are the calls of the source.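 The calls were made as follows: active = compounds that lower viability of the colon cancer cells in the luminescence readout, with no numeric limit stated; inactive = the rest.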
# Assay: reduced SW480 viability measured with CellTiter-Glo, NPC library, primary (AID 1117343)
# Details: CellTiter-Glo luminescence; at 20 µM (top of the series)
row,SMILES,viability decrease (inhibition)
1,NCC(=O)O,-6.3% (inactive)
2,CC12CCC(C[N+](C)(CCC[N+](C)(C)C)C1)C2(C)C (stereo not drawn),7.3% (inactive)
3,CN(C)C(=O)CNC(=O)Cc1ccccc1,-4.5% (inactive)
4,Cc1cccc(N(C)C(=S)Oc2ccc3c(c2)CCC3)c1,42.6% (inactive)
5,COc1cc2c(cc1OC)C(C(C(=O)N(CCc1ccc(OC)c(OC)c1OC)CCc1ccc(OC)c(OC)c1OC)c1ccccc1)=NCC2 (stereo not drawn),87.9% (active)
6,O=C1CCC(C(=O)O)N1 (stereo not drawn),-1.5% (inactive)
7,O=Cc1ccc(O)c(O)c1O,78.5% (active)
8,O=S(c1cc(Cl)cc(Cl)c1O)c1cc(Cl)cc(Cl)c1O,126% (active)
9,CC(C)(C)c1cc(C=O)cc(C(C)(C)C)c1O,-22.1% (inactive)
10,CN(CC1(C)CCCO1)S(=O)(=O)c1ccc(Cl)c(S(N)(=O)=O)c1 (stereo not drawn),-9.7% (inactive)
11,CCCCC(C)(O)CC=C[C@H]1[C@H](O)CC(=O)[C@H]1CCCCCCC(=O)OC (stereo partly drawn),-17.2% (inactive)
12,C=CCOc1cc(Cl)ccc1C(=O)NCCN(CC)CC,32.4% (inactive)
13,CC(=O)SCC(CC(=O)c1ccc(C)cc1)C(=O)O (stereo not drawn),-19.1% (inactive)
14,CCCCNc1ccc(C(=O)OCCN(CC)CC)cc1,60.6% (active)
15,C/C=C(/C(=C/C)c1ccc(OC(C)=O)cc1)c1ccc(OC(C)=O)cc1,129% (active)
16,O=C(Nc1ccc(Oc2ccc(Cl)cc2)c(Cl)c1)c1cc(I)cc(I)c1O,161% (active)
17,CC(=O)Nc1ccc(OC(=O)c2ccccc2OC(C)=O)cc1,-3% (inactive)
18,O=C(/C=C/c1ccccc1)OCc1ccccc1,19.3% (inactive)
